Source: PubChem BioAssay (NCI)
About 79,000 compounds went through this panel and 15% of them were active in at least one assay; those are over-represented in the sample as a whole. Calls of active or inactive are those of the source. Cut-off read from the data, not from the text of the source: active = growth inhibition above about 70%; inactive = the rest.

Experiments:
[1] = NCI Yeast Anticancer Drug Screen. Data for the wt1 strain (AID 149);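 note: 0% = growth of vehicle-treated wt1 cultures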; conditions: S. cerevisiae wt1 strain (SPY 50644) growth inhibition, active compounds read high
Summary of the method: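 Growth inhibition read against vehicle controls after compound exposure of the wt1 yeast strain.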

[2] = NCI Yeast Anticancer Drug Screen. Data for the mgt1 strain (AID 153); conditions: S. cerevisiae mgt1 mutant growth inhibition, active compounds read high
Summary of the method: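 Vehicle-normalized growth inhibition is determined in mgt1 yeast, a strain selected for a defined alteration in DNA repair or cell cycle control.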

[3] = NCI Yeast Anticancer Drug Screen. Data for the rad50 strain (AID 155);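 note: 0% = growth of vehicle-only cultures of the same strain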; conditions: S. cerevisiae rad50 strain growth inhibition, active compounds read high
Summary of the method: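 Readout: growth inhibition relative to vehicle-treated cultures. Compound exposure was carried out in a genetically defined yeast strain deficient in DNA damage repair.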

[4] = NCI Yeast Anticancer Drug Screen. Data for the mec2-1 strain (AID 157); conditions: S. cerevisiae mec2-1 strain, active compounds read high
Summary of the method: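 Mutant yeast (mec2-1) grown with compound; growth inhibition relative to vehicle control reported.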

[5] = NCI Yeast Anticancer Drug Screen. Data for the sgs1 mgt1 strain (AID 161);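 note: 0% = growth of cultures given vehicle only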; conditions: S. cerevisiae sgs1 mgt1 strain, active compounds read high
Summary of the method: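 Compounds are added to genetically altered yeast, and growth is compared with cultures given vehicle alone to give percent inhibition.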

[6] = NCI Yeast Anticancer Drug Screen. Data for the CLN2oe strain (AID 163);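 note: 0% = growth of vehicle-only control cultures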; conditions: S. cerevisiae CLN2oe strain, active compounds read high
Summary of the method: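 Compounds are applied to yeast harbouring a defined cell-cycle control change; reduced growth compared with vehicle-treated controls gives the value.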

[7] = NCI Yeast Anticancer Drug Screen. Data for the cln2 rad14 strain (AID 165);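 note: 0% = growth equal to vehicle treated cultures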; conditions: S. cerevisiae cln2 rad14 strain, active compounds read high
Summary of the method: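 Readout is yeast growth inhibition versus vehicle-treated controls, using a strain with cln2 and rad14 alterations exposed to compound.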

[8] = NCI Yeast Anticancer Drug Screen. Data for the bub3 strain (AID 167); conditions: S. cerevisiae bub3 mutant strain, active compounds read high
Summary of the method: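 Readout: yeast growth inhibition, expressed relative to vehicle-only wells. The test organism is a mutant strain from a panel with lesions in DNA repair or checkpoint genes.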

[9] = NCI Yeast Anticancer Drug Screen. Data for the wt2 strain (AID 169);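 note: 0% = growth of vehicle-treated yeast cultures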; conditions: S. cerevisiae wt2 strain growth inhibition, active compounds read high
Summary of the method: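 Against vehicle-treated controls, the growth of yeast exposed to each compound was compared, and the inhibition was recorded.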

[10] = NCI Yeast Anticancer Drug Screen. Data for the mlh1 strain (AID 171);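 note: 0% = growth of vehicle-treated control cultures of the same strain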; conditions: S. cerevisiae mlh1 strain growth inhibition, active compounds read high
Summary of the method: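 Measured: yeast growth. Reference: vehicle-treated controls. Organism: strain with a defined alteration affecting DNA damage repair or cell cycle control, treated with compound.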

[11] = NCI Yeast Anticancer Drug Screen. Data for the sgs1 strain (AID 173);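 note: 0% = growth of vehicle-only control cultures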; conditions: S. cerevisiae sgs1 mutant, active compounds read high
Summary of the method: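 Each compound was added to cultures of the altered yeast strain. Growth was recorded, and inhibition was derived by comparison with vehicle controls.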

[12] = NCI Yeast Anticancer Drug Screen. Data for the mlh1 rad18 strain (AID 175); conditions: S. cerevisiae mlh1 rad18 strain growth inhibition, active compounds read high
Summary of the method: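 Genetically defined yeast (DNA repair-deficient) exposed to compounds; growth inhibition determined relative to vehicle.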

[13] = at 5.0 µM (retest, dose inferred, filed as 0.5)
[14] = at 50.0 µM (retest, dose inferred, filed as 5.0)

Measured: growth inhibition

Cn1c(COc2ccc(/C=N/NC(=O)CCC(=O)N/N=C/c3ccc(OCc4c[n+]5ccccc5n4C)cc3)cc2)c[n+]2ccccc12
inactive: [1]; at 1.2 µM 6% | [1]; at 3.7 µM 7% | [1]; at 11.0 µM 11% | [1]; at 33.0 µM 12% | [2]; at 1.2 µM 4% | [2]; at 3.7 µM 3% | [2]; at 11.0 µM 4% | [2]; at 33.0 µM 24% | [3]; at 1.2 µM 1% | [3]; at 3.7 µM 2% | [3]; [13] -11% | [3]; at 11.0 µM 1% | [3]; at 33.0 µM 5% | [3]; [14] 55% | [3]; at 50.0 µM 49.1% | [4]; at 1.2 µM -2% | [4]; at 3.7 µM 0% | [4]; [13] -10% | [4]; at 11.0 µM 0% | [4]; at 33.0 µM 10% | [4]; [14] 12% | [4]; at 50.0 µM 32.1% | [5]; [13] -1% | [5]; [14] 47% | [5]; at 50.0 µM 63.4% | [6]; at 1.2 µM -5% | [6]; at 3.7 µM -3% | [6]; at 11.0 µM -3% | [6]; at 33.0 µM -5% | [7]; [13] -8% | [7]; [14] 28% | [7]; at 50.0 µM 18.8% | [8]; at 1.2 µM -3% | [8]; at 3.7 µM -6% | [8]; [13] -24% | [8]; at 11.0 µM -6% | [8]; at 33.0 µM -1% | [8]; [14] 33% | [8]; at 50.0 µM 18.9% | [9]; at 1.2 µM 4% | [9]; at 3.7 µM 5% | [9]; at 11.0 µM 8% | [9]; at 33.0 µM 12% | [10]; at 1.2 µM 1% | [10]; at 3.7 µM -2% | [10]; at 11.0 µM -1% | [10]; at 33.0 µM 8% | [11]; at 1.2 µM 4% | [11]; at 3.7 µM 4% | [11]; at 11.0 µM 5% | [11]; at 33.0 µM 16% | [12]; [13] -15%
active: [1]; at 100.0 µM 81% | [2]; at 100.0 µM 98% | [3]; at 100.0 µM 97% | [4]; at 100.0 µM 96% | [6]; at 100.0 µM 76% | [8]; at 100.0 µM 95% | [9]; at 100.0 µM 99% | [10]; at 100.0 µM 96% | [11]; at 100.0 µM 96% | [12]; [14] 84% | [12]; at 50.0 µM 90.2%

CC(C)(C)[Si](C)(C)OCC1OC(n2cnc3c(N)ncnc32)C2OC(=S)OC12 (stereo not drawn)
active: [3]; at 100.0 µM 98%
inactive: [1]; at 1.2 µM 1% | [1]; at 3.7 µM -1% | [1]; at 11.0 µM 0% | [1]; at 33.0 µM 2% | [1]; at 100.0 µM 17% | [2]; at 1.2 µM -1% | [2]; at 3.7 µM 0% | [2]; at 11.0 µM 0% | [2]; at 33.0 µM -29% | [2]; at 100.0 µM 14% | [3]; at 1.2 µM -1% | [3]; at 3.7 µM 5% | [3]; [13] 5% | [3]; at 11.0 µM -19% | [3]; at 33.0 µM 17% | [3]; [14] 45% | [3]; at 50.0 µM 4.45% | [4]; at 1.2 µM 0% | [4]; at 3.7 µM 2% | [4]; [13] 5% | [4]; at 11.0 µM 2% | [4]; at 33.0 µM 7% | [4]; [14] 56% | [4]; at 50.0 µM 40% | [4]; at 100.0 µM 28% | [5]; [13] 5% | [5]; [14] 29% | [5]; at 50.0 µM 11.6% | [6]; at 1.2 µM -2%
